The text below walks through data of the antibiotic and cytotoxicity screens of Wong et al. (2023).

Out of some 39,000 compounds screened, about 3,300 (8.5%) were called active. Many of the other results were omitted from the sample, so actives are more common in it than they were.

The test system of the experiment is HepG2. Put plainly: cytotoxicity call (relative viability < 0.9). Conditions: 10 µM.
For the compound `Cc1ccc(S(=O)(=O)Nc2ccc3c(c2)C(=O)N([C@H](C)CO)C[C@H](C)[C@H](CN(C)Cc2ccc(Oc4ccccc4)cc2)O3)cc1`, the cytotoxicity call is “inactive”.

On to `C[C@@H]1CN([C@@H](C)CO)C(=O)CCCn2nncc2CO[C@H]1CN(C)C(=O)C1CC1`, for which the cytotoxicity call is “inactive”.

Consider `C[C@@H]1CN([C@H](C)CO)C(=O)Cc2cc(NC(=O)Nc3cccc4ccccc34)ccc2O[C@H]1CN(C)Cc1ccc(C(F)(F)F)cc1`, for which the cytotoxicity call was “inactive”.

Turning to `C[C@H](CO)N1C[C@H](C)[C@@H](CN(C)CC2CCCCC2)OCCCC[C@H](C)Oc2ccc(NS(=O)(=O)c3ccc(F)cc3)cc2C1=O`, the cytotoxicity call was “inactive”.

For `C[C@H]1CN([C@@H](C)CO)C(=O)c2cc(NS(=O)(=O)c3cn(C)cn3)ccc2O[C@@H]1CN(C)S(=O)(=O)c1ccccc1`, the cytotoxicity call was “inactive”.

Turning to `Cc1ccc(S(=O)(=O)N(C)C[C@@H]2Oc3ccc(NC(=O)Nc4ccc(C(F)(F)F)cc4)cc3C(=O)N([C@H](C)CO)C[C@H]2C)cc1`, the cytotoxicity call is “inactive”.

Take `CC(C)NC(=O)N(C)C[C@@H]1Oc2ccc(NS(=O)(=O)c3ccc(Cl)cc3)cc2CC(=O)N([C@@H](C)CO)C[C@H]1C`: the cytotoxicity call is “inactive”.

Regarding `C[C@@H]1CN([C@@H](C)CO)C(=O)c2cc(NS(=O)(=O)c3ccccc3)ccc2O[C@@H]1CN(C)Cc1ccc(Cl)c(Cl)c1`, the cytotoxicity call was “active”.

As to `CO/N=C1\CN(c2nc3c(cc2F)c(=O)c(C(=O)O)cn3C2CC2)C[C@@H]1CN`, the cytotoxicity call is “inactive”.

As for `C[C@H](CO)N1C[C@H](C)[C@@H](CN(C)C(=O)C2CCCCC2)Oc2cc(Br)ccc2S1(=O)=O`, the cytotoxicity call was “inactive”.

Take `C[C@H](CO)N1C[C@H](C)[C@@H](CN(C)C(=O)c2ccc3c(c2)OCO3)Oc2ncc(C3=CCCC3)cc2C1=O`: the cytotoxicity call is “inactive”.

As to `CC(C)CCC(=O)N1C[C@@H]2c3nc(N4CCOCC4)ncc3CS(=O)(=O)[C@H]2C1`, the cytotoxicity call was “inactive”.

For `COc1ccc(NC(=O)Nc2ccc3c(c2)C(=O)N([C@H](C)CO)C[C@H](C)[C@H](CN(C)C(=O)Nc2ccc(C(F)(F)F)cc2)O3)cc1`, the cytotoxicity call was “inactive”.

Turning to `S=C(Nc1ccccc1)Nc1ccc2c(c1)oc1ccccc12`, the cytotoxicity call was “inactive”.

As to `C[C@@H]1CCCCO[C@H](CN(C)Cc2ccncc2)[C@H](C)CN([C@@H](C)CO)C(=O)c2cc(NC(=O)Nc3ccc(C(F)(F)F)cc3)ccc2O1`, the cytotoxicity call is “active”.

Regarding `O=C(C[C@@H]1CC[C@H]2[C@@H](COC[C@H](O)CN2C(=O)Nc2cccc(Cl)c2)O1)NCc1ccccc1F`, the cytotoxicity call was “inactive”.

Consider `O=c1[nH]c(=O)n(C2CC(O)C(CO)O2)cc1C(F)(F)F` (stereo not drawn), for which the cytotoxicity call is “inactive”.
